Assay results as given in PubChem BioAssay (NCI).
The panel holds about 83,000 compounds, 20% with a hit somewhere; the sample as a whole holds those more often.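 Single-dose data. Exposure time 48 hours. Values below 10 considered active.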 Values without a mark were called inactive. Active and inactive are the calls of the source.

Experiments:
Test in all cases: NCI-60 one-dose screen, 48 h (100 = growth as untreated, 0 = no growth, -100 = all killed)
Details in all cases: 10 µM unless noted
NCI-H23 lung = test system: NCI-H23 lung
NCI-H226 lung = test system: NCI-H226 lung
NCI-H322M lung = test system: NCI-H322M lung
HOP-62 NSCLC = test system: HOP-62 NSCLC
NCI-H460 lung = test system: NCI-H460 lung
HOP-92 NSCLC = test system: HOP-92 NSCLC
NCI-H522 lung = test system: NCI-H522 lung
A549/ATCC NSCLC = test system: A549/ATCC NSCLC
786-0 renal = test system: 786-0 renal
COLO 205 colon = test system: COLO 205 colon

| SMILES | growth (NCI-H23 lung) | growth (NCI-H226 lung) | growth (NCI-H322M lung) | growth (HOP-62 NSCLC) | growth (NCI-H460 lung) | growth (HOP-92 NSCLC) | growth (NCI-H522 lung) | growth (A549/ATCC NSCLC) | growth (786-0 renal) | growth (COLO 205 colon) |
| --- | --- | --- | --- | --- | --- | --- | --- | --- | --- | --- |
| CC1(C)CC(C(=O)OCCCCCCCCCCC[P+](c2ccccc2)(c2ccccc2)c2ccccc2)C(C)(C)N1O (stereo not given) | -61.1% (active) | -65.6% (active) | -20.6% (active) | -45.5% (active) | -79.8% (active) | -68.8% (active) | -29.4% (active) | -42.6% (active) | -75.4% (active) | -79.9% (active) |
| COc1ccc(-c2cc(-c3ccc(N(C)C)cc3)nc(NC(=O)c3ccncc3)n2)cc1 | 91.8% | 82.6% | 87.8% | 103% | 99.7% | 62.8% | 90.7% | 93.7% | 97.1% | 111% |
| C=CC[N+]1(CCO)CCN=C1CCCCCCCCCCCCC (stereo not given) | -86.7% (active) | 3.45% (active) | 73.9% | -90.5% (active) | -85.8% (active) | -18.3% (active) | -82.6% (active) | 0.535% (active) | -97.1% (active) | -91.4% (active) |
| Cc1nn(-c2nc3ccccc3[nH]2)c2c1C(c1ccc3c(c1)OCO3)CC(=O)N2 (stereo not given) | 4.34% (active) | 32% | 65% | 22.1% | -8.19% (active) | 12.6% | 26.7% | 22.8% | 32.8% | 83.1% |
| Cn1cc(-c2csc(-c3cn(C)c4ncccc34)n2)c2ccccc21 | 41.8% | 74.8% | 45.1% | 33.8% | 11.7% | 66.1% | -18.8% (active) | 23.8% | 60% | -7.52% (active) |
| Oc1cccc(Nc2nccc(-c3ccc4ccccc4c3)n2)c1 | 33.2% | 70.8% | 46% | 27.2% | 16.1% | 63.5% | 15.6% | 30.7% | 30.1% | 84.7% |
| CCCCCCCCSC1=CC(=O)C(OC)=C(OC)C1=O | 26.6% | 80.9% | 89.4% | 91.3% | 45.9% | -31.3% (active) | -97.8% (active) | 57.2% | 61.9% | 37.1% |
| COc1ccc(C2c3ccc4ccccc4c3Oc3ncnc(N)c32)cc1 (stereo not given) | 83% | 63.9% | 88% | 45.1% | 92.4% | 70.4% | 46.2% | 97.3% | 97.1% | 94.5% |
| CCOC(=O)c1c2ncccc2n2c(=O)n(-c3ccc(Cl)cc3)nnc12 | 92.7% | 104% | 67.1% | 71.7% | 69.7% | 101% | 71.1% | 81.8% | 97.1% | 109% |
| Cc1[nH]n(-c2ccccc2)c2nc3nncc3c(-c3ccc(Cl)cc3)c12 | 103% | 104% | 114% | 110% | 102% | 76.2% | 105% | 84.9% | 100% | 111% |
| CC/C=C\C[C@H](F)C/C=C1/C(=O)C=C[C@@H]1C/C=C\CCCC(=O)O | 62.7% | 104% | 93.6% | 111% | 50.6% | 109% | 31% | 68.3% | 82.4% | 48.5% |
| CCN(CC)CC(C)(C)C(=O)/C=C/c1ccccc1 | 62.1% | 63.5% | 67.7% | 90.6% | 32.3% | 34.7% | 60.6% | 80.3% | 60% | 53.4% |
| CCCCCCCCCCCCCC(=O)C(C)N (stereo not given) | 51.6% | 87.9% | 53.5% | 22.3% | 4.75% (active) | 8.22% (active) | 0.193% (active) | 51.6% | 71.3% | 15.9% |
| Cc1nn(-c2ccccc2)c2nc(C)n(-c3ccc(Br)cc3)c(=O)c12 | 16% | 49% | 51.3% | 35.1% | 7.92% (active) | 56.3% | -14.1% (active) | 21.3% | 43.3% | 1.32% (active) |
| Cc1cc(Cl)ccc1Nc1nc(C(F)(F)F)ccc1C(=O)N/N=C/c1ccc(F)cc1 | 16.4% | 22.9% | 9.9% (active) | 5.92% (active) | 2.29% (active) | -18.1% (active) | -9.21% (active) | 16.5% | -50.7% (active) | 13.9% |
| COc1ccc(C(=O)/C=C/c2c[n+](=O)c3ccc(F)cc3n2[O-])cc1 | 98.7% | 102% | 118% | 104% | 119% | 85.7% | 109% | 108% | 110% | 127% |
| COc1cc2cc(COc3nccc(-c4ccc(Cl)cc4)n3)c(=O)[nH]c2cc1OC | 88.5% | 89.1% | 79.6% | 88.2% | 86.2% | 69.9% | 108% | 67.5% | 80.9% | 44.3% |
| N=S(=O)(NC(=O)c1ccc(Cl)cc1Cl)c1ccc(Br)s1 (stereo not given) | 102% | 94.5% | 118% | 91% | 85.8% | 86.9% | 103% | 80.7% | 89.9% | 107% |
| O=C(O)c1c([N+](=O)[O-])cnc2ccccc12 | 91.5% | 91.8% | 96.6% | 90.6% | 106% | 131% | 100% | 102% | 105% | 121% |
| CCC(c1ccccc1)C(CC)c1ccc(O)c(O)c1 (stereo not given) | 89.5% | 97.4% | 96.1% | 124% | 107% | 83.6% | 85.2% | 98.6% | 98.9% | 125% |
| CCCCCCCCCCCCCCCC[N+]1(CC)CCCC1 | -28.6% (active) | -9.79% (active) | 1.53% (active) | -49.7% (active) | -66.8% (active) | -29.1% (active) | -73.7% (active) | -63.1% (active) | -57.7% (active) | -90.4% (active) |

| SMILES | growth (NCI-H23 lung) | growth (NCI-H226 lung) | growth (NCI-H322M lung) | growth (HOP-62 NSCLC) | growth (NCI-H460 lung) | growth (HOP-92 NSCLC) | growth (NCI-H522 lung) | growth (A549/ATCC NSCLC) | growth (786-0 renal) | growth (COLO 205 colon) |
| --- | --- | --- | --- | --- | --- | --- | --- | --- | --- | --- |
| CN(C)c1ccc(C2Nc3ccccc3-n3cccc32)cc1 (stereo not given) | 102% | 82.8% | 91.9% | 107% | 85.8% | 89.7% | 113% | 98.3% | 108% | 96% |
| CCN(CC)CC#CCOC(=O)[C@]1(C)CCC[C@@]2(C)[C@H]1CC(C=O)=C1C=C(C(C)C)CC[C@@H]12 | 60.2% | 76% | 94.5% | 74.8% | 64% | 44.8% | 53.3% | 62.4% | 58.3% | 44.5% |
| Cc1cc(-c2nc3ccccc3s2)ccc1NC(=O)COc1ccc(Cl)cc1 | 79.7% | 70.6% | 106% | 89.8% | 92.8% | 83.5% | 87.8% | 109% | 93.4% | 110% |
| CN[C@@]12CC3(C=CC(=O)C=C3)O[C@]1(Cc1ccc(OC)cc1)N(C)C(=O)N2 | 91% | 89.4% | 79.9% | 114% | 101% | 94.4% | -23.6% (active) | 74.4% | 84.2% | 47.3% |
| Cc1ccc2cnc(N)c(C#Cc3cncc(C(=O)Nc4ccc(CN5CCN(C)CC5)c(C(F)(F)F)c4)c3)c2c1 | -63.8% (active) | -75.8% (active) | -97.2% (active) | -85.2% (active) | -78.8% (active) | -80.9% (active) | -71% (active) | -79.4% (active) | -79.6% (active) | -70.3% (active) |
| Nc1nc(SCc2ccccc2)c2ncn(C3CCCC3)c2n1 | 85.7% | 110% | 103% | 107% | 98.8% | 106% | 76.8% | 107% | 98.8% | 116% |
| CCC(=O)Oc1ccc(/C(=C(\C)c2ccccc2)c2ccc(OCCN(CC)CC)cc2)cc1 | 89.1% | 95.8% | 96.2% | 95.3% | 80.9% | 61% | 73.5% | 84.9% | 70.1% | 74.6% |
| CCCCN(CCCC)Cc1c(C)[nH]c2cc(OC)ccc2c1=O | 107% | 103% | 113% | 88.9% | 103% | 65.3% | 94.6% | 95.4% | 105% | 101% |
| Brc1cccc(-c2nc(-c3ccc4c(c3)OCCO4)co2)c1 | 71.3% [25 µM] | 78.2% [25 µM] | 90.7% [25 µM] | 57.9% [25 µM] | 25.2% [25 µM] | 80.4% [25 µM] | 24.5% [25 µM] | 56.3% [25 µM] | 78% [25 µM] | 50.5% [25 µM] |
| COc1cc(C2CC(=O)c3c(C)nn(-c4nc5ccccc5[nH]4)c3C2)cc(OC)c1OC (stereo not given) | 86% | 65.9% | 67.8% | 32.3% | 73.7% | -3.61% (active) | 31.6% | 59.5% | 23.8% | 126% |
| CCOC(=O)/C=C/c1ccc(C(=O)OCC)[nH]1 | 72.3% | 89% | 57.4% | 76.7% | 14.3% | 53.8% | 54.4% | 40.3% | 90.2% | 16.2% |
| CC[C@H](CO)Nc1nc(NCc2ccccc2)n2ncc(C(C)C)c2n1 | 13.3% | 10.3% | 14.8% | 3.3% (active) | 5.04% (active) | -8.83% (active) | 1.9% (active) | 19.7% | -2.74% (active) | -27% (active) |
| O=C(Nc1cccc2[nH]c(C(F)(F)F)nc12)c1ccc(Br)cc1F | 1.94% (active) | 36.4% | 57% | 45.3% | 15.1% | -14.9% (active) | -7.83% (active) | 16.7% | 35.8% | 26% |
| CC/C=C\C[C@H](F)C/C=C1/C(=O)C=C[C@@H]1C/C=C\CCCC(=O)OC | -12.6% (active) | 25.4% | 45.5% | -25.8% (active) | 1.34% (active) | 68.9% | -26.8% (active) | 24.3% | 5.15% (active) | -28.1% (active) |
| O=c1ccc2cc3ccccc3cc2[nH]1 | 93.1% | 94% | 114% | 95.4% | 93.8% | 84.8% | 98.8% | 102% | 103% | 121% |
| COc1ccc(C(=O)c2sc3nc4c(c(C(F)(F)F)c3c2N)CN(C(C)=O)CC4)cc1OC | 90.5% | 78.2% | 93.1% | 87% | 95.8% | -0.986% (active) | 78.5% | 91% | 91.9% | 92.4% |
| O=C(COc1cccc(/C=C2/Oc3ccccc3C2=O)c1)Nc1nccs1 | 61.6% | 99.3% | 95.7% | 93.3% | 103% | -51.4% (active) | -9.74% (active) | 88.2% | 90.7% | 235% |
| CC(=O)C1=C(O)C=C2Oc3c(C(=O)/C=C/c4cc(Cl)cc(Cl)c4)c(O)c(C)c(O)c3[C@]2(C)C1=O | -42% (active) | -41.1% (active) | -28.9% (active) | -42.5% (active) | -5.02% (active) | -22% (active) | -52.2% (active) | -27.1% (active) | -34.9% (active) | -70.3% (active) |
| COc1cc(-c2c3c(nc4c2c(C)nn4-c2ccccc2)-c2ccccc2C(=O)C3=O)cc(OC)c1OC | 76.6% | 99.7% | 104% | 107% | 77.4% | 83.7% | 84.4% | 80.6% | 97.8% | 69.7% |
| CCN(CC)CC(O)c1cc(-c2ccc(Cl)cc2)nc2c(C)c(Cl)ccc12 (stereo not given) | -89.3% (active) | -15.8% (active) | -82.5% (active) | -100% (active) | -86% (active) | -46.8% (active) | -76% (active) | -85.8% (active) | -95.9% (active) | -100% (active) |
| N#Cc1c2c(nc3n[nH]c(N)c13)CCCC2 | 99.6% | 110% | 128% | 100% | 108% | 79% | 104% | 108% | 106% | 148% |
